This is an account of results in PubChem BioAssay.

The structures appear in SMILES notation.

The test deals with Fibroblast growth factor 10 (Homo sapiens) (UniProt O15520). Description: FGF10 binders on small-molecule microarrays, primary screen, biochemical, small-molecule microarray, 635 nm fluorescence (AID 1102). Conditions: FGF10 binding, fluorescence 635 nm, higher = more signal.
Sequence of Fibroblast growth factor 10 (Homo sapiens) (O15520 whole entry, looked up): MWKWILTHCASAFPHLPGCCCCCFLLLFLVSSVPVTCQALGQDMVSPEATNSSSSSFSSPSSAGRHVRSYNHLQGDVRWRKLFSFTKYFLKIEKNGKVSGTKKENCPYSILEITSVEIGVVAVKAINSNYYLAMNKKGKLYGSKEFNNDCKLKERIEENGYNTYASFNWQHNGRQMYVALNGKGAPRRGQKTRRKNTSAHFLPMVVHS
For `C=C(CCCC)C(=O)CC[C@@H](OC(=O)c1ccccc1-c1ccccc1C(=O)O)c1ccc(CO)o1`, the composite z-score was determined as 1.22. `O=C1c2ccccc2[C@](Cc2ccccc2I)(C(=O)O)[C@H](c2ccc(CO)cc2)N1Cc1ccccc1C(F)(F)F` registered a composite z-score of -0.414. The compound `O[C@@H](Cc1ccccc1)[C@@H](/C=C/c1ccccc1)NCc1ccccc1Br` came in with a composite z-score of -1.98. The result for `O=C(NCc1ccccc1)[C@@H]1c2ccccc2C(=O)N(Cc2cc(F)cc(C(F)(F)F)c2)[C@H]1c1ccc(CO)cc1` reads 0.29; that for `CCCCN1CC=CC23O[C@@H]4/C=C\CCCOC(=O)C4[C@H]2C(=O)N(C(C)CO)[C@@H]3C1=O` (stereo partly specified), -0.319.

As to `CC(C)C(CO)N1C(=O)[C@@H]2[C@H]3C(=O)OCC=C[C@H]3OC23C=CCN(c2ccc4ccccc4c2)C(=O)[C@@H]13` (stereo partly specified), the composite z-score is -0.617. The result for `C=C(/C(=C/C[C@@H](OC(=O)c1ccncc1)c1ccc(CO)o1)c1cc(C(=O)OC)ccc1OC)C(C)C` reads 1.3. The result for `C=CC[C@@]1(C(=O)OC)N=C(c2ccc(OCCCO)cc2)O[C@@H]1c1ccccc1CN=[N+]=[N-]` reads -0.216. The value for `[N-]=[N+]=Nc1ccccc1[C@H]1OC(c2ccc(OCCCO)cc2)=N[C@@]1(CCS(=O)(=O)c1ccccc1)C(=O)N1CCOCC1` was 1.26; that for `C=CCN1C(=O)[C@@]2(O[C@@H](CCO)[C@H]([Si](C)(C)c3ccc(OC)cc3)[C@H]2C)c2cc(N3C(=O)COc4ccccc43)ccc21` was 0.993; that for `CCCC[C@H]1OB(O)C[C@H]2C1=C(COc1ccccc1)C[C@H]1C(=O)N(Cc3ccccc3)C(=O)[C@H]12` was 0.509.
